High-throughput results (PubChem BioAssay)
This is a sample that favours compounds with a hit; in the whole collection about 21% have one here.
SARS PLP yeast: blocks SARS-CoV papain-like protease in a yeast assay. S. cerevisiae expressing SARS-CoV PLpro, growth rescue. 330,000 tested, 0.19% active. Potency, µM (highest dose often 32.9 µM), for inactives: top-dose activity, positive = growth rescue, actives largely listed as activators; also: potency is read from the fitted curve at half-maximal effect; 0% is about no effect; nearly all actives have a fitted effect of over 55% in size
Shiga toxin inh: Shiga toxin inhibition; inhibition, % at 38.7 µM; Vero cells, Shiga toxin protein synthesis inhibition reporter; AID 2315; 290,000 tested, 9.2% active; in the data active = inhibition mostly above about 28%, no sharp cut-off; inactive = mostly below about 43%; also: 0% is about no effect
Cycloheximide cs: affects cycloheximide protein synthesis inhibition readout, counter-screen; 300,000 tested, 12% active; AID 2314; cell reporter, cycloheximide protein synthesis inhibition counterscreen; max response, %; in the data active = max response mostly above about 13%, no sharp cut-off; inactive = mostly below about 14%; also: read at 38.3 µM for the half of the compounds with a filed dose; 0% is about no effect
Pf growth 48h: inhibits P. falciparum growth in the first generation, 48 h; P. falciparum luciferase growth in erythrocytes, 48 h; Potency, µM (series often up to 28.7 µM), for inactives: at the top dose activity change, negative = inhibition, most hits filed as inhibitors; 310,000 tested, 5.9% active; AID 504832; active = well fitted inhibition curve with a large enough effect; inconclusive = small, poorly fitted or top-dose-only effect, or another doubt; inactive = no such curve, though single readings can be large or run the other way; also: potency is read from the fitted curve at half-maximal effect; % is scaled to controls: 0 for no effect and ±100 for the full control effect
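Parasite viability was followed by luminescence of a genomically integrated firefly luciferase. Cultures held 0.1% parasitemia at 2% hematocrit (final), incubated under 5% CO2 at 37 C.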
NS1 inh: blocks influenza NS1 protein function | Potency, µM (top dose mostly 46.1 µM), for the others: at the top dose activity, positive = more growth | 270,000 tested, 0.4% active | AID 2326; also: potency is read from the fitted curve at half-maximal effect; actives are rising curves; nearly all actives have a fitted effect of over 50% in size
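Recovery from NS1-induced slow growth read by OD600 in budding yeast switched to galactose assay medium (pH 6.0, -URA) at 1:100 dilution. Compound 23 nl per well; the matching strain lacking NS1 serves as control.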
Pf growth 96h: P. falciparum growth inhibition at 96 hour, primary screen for plastid delayed-death inhibitors; P. falciparum luciferase reporter growth, 96 h; Potency, µM (top dose mostly 28.7 µM), for the others: at the highest dose activity change, negative = inhibition, actives largely listed as inhibitors; 320,000 tested, 6.9% active; AID 504834; active = well fitted inhibition curve with a large enough effect; inconclusive = small, poorly fitted or top-dose-only effect, or another doubt; inactive = no such curve, though single readings can be large or run the other way; also: potency is read from the fitted curve at half-maximal effect; % is scaled to controls: 0 for no effect and ±100 for the full control effect
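P. falciparum expressing integrated firefly luciferase grown in erythrocytes (2% hematocrit, 0.05% parasitemia final) with compounds for 96 hours at 37 C, 5% CO2. Growth inhibition read as loss of luminescence after adding luciferase detection reagent.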
* = called active by the depositor; ? = inconclusive; nt = no result given. Unless noted, calls follow the shape of the full dose curve.

SMILES	SARS PLP yeast	Shiga toxin inh	Cycloheximide cs	Pf growth 48h	NS1 inh	Pf growth 96h
O=C(CNC(=O)C1CCCCC1)OCC(=O)c1ccc(Br)cc1	2%	56*	41*	7%	10%	7%
FC(F)(F)c1nnc2ccc(N3CCOCC3)nn12	3%	33	-1	21%	-1%	nt
O=C(/C=C/c1ccccn1)c1cc(Br)ccc1O	-3%	13	10	?	-41%	-103%
Cc1ccc(CNC(=O)C2CCC(CNS(=O)(=O)c3cccc4cccnc34)CC2)cc1 (stereo not given)	9%	-7	4	?	8%	12µM*
CCC(C)C1NC(=S)N(C2CCCCC2)C1=O (stereo not given)	-11%	-16	-1	?	-21%	?
CC(=O)Nc1ccc2c(c1)nc1n2CCN(C2CCCCC2)C1	0%	47	29*	43%	-2%	42%
CC(=O)N1CCc2cc(S(=O)(=O)CCC(=O)N3CCN(c4ccccc4F)CC3)ccc21	-1%	-1	5	?	-10%	?
Cn1nnc(-c2ccc(OCc3ccccc3F)cc2)n1	2%	94*	44*	131%	2%	7%
Cc1cc(=O)n2nc(N3CCC(C(=O)NCc4ccccc4)CC3)sc2n1	4%	11	5	-13%	5%	-13%
Cc1nc(-c2ccc(S(=O)(=O)Oc3ccccc3Cl)s2)cs1	0%	33*	26*	33%	-4%	49%
COC(=O)c1cn(CC(=O)Nc2ccccc2C)c2ccccc12	-3%	nt	-1	14%	-2%	?
COc1ccc(OC2C(=O)N(c3ccc(C)c(C)c3)C2c2ccc(OC)c(OC)c2)cc1 (stereo not given)	?	-16	-3	9.3µM*	?	?
Cn1c2cc([N+](=O)[O-])sc2c2cnn(Cc3ccccc3F)c(=O)c21	-6%	nt	nt	?	nt	?
O=C(Nc1ccc(Br)cc1)c1cccc(N2C(=O)CCC2=O)c1	1%	65*	55*	-1%	2%	25%
CC1CCN(c2c([N+](=O)[O-])c(=O)oc3ccccc23)CC1	2%	-13	1	-2%	?	-1%
CCC(=O)O[C@@]1(C(=O)CCl)C(C)CC2C3CCC4=CC(=O)C=C[C@@]4(C)[C@]3(F)C(O)C[C@]21C (stereo not given in full)	nt	nt	nt	6.7µM*	nt	3.4µM*
COc1ccccc1CNC(=O)c1ccc2c(=O)n(CCCN3CCCC3=O)c(=S)[nH]c2c1	-3%	1	-1	?	nt	15µM*
C=CCn1c(SCc2ccc(C(=O)Nc3nccs3)cc2)nnc1-c1ccc(C)c(Cl)c1	0%	18	-1	?	-4%	115%
CCCCOC(=O)C1=C(C)NC(=O)NC1c1ccccc1 (stereo not given)	-3%	-6	-4	6%	5%	8.3µM*
O=c1oc2cc(O)ccc2c2oc3cc(O)ccc3c12	-6%	31*	13*	-1%	-8%	-11%
O=[N+]([O-])CC1(n2nc3ccccc3n2)CCCCC1	2%	nt	nt	-12%	nt	83%
CCOC(=O)c1cnc2c(ccc3ccccc32)c1NCCN(C)C	-7%	28	10	0%	-15%	12%
O=C(CSc1nc2nc(-c3cccs3)cc(C(F)(F)F)c2c(=O)[nH]1)C(F)(F)F	1%	-7	-6	nt	4%	-2%
COc1ccccc1N1CCN(Cc2ccc(OC)c(OC)c2OC)CC1	6%	-7	-2	nt	-1%	?
O=C1C=C(c2ccc3c(c2)OCO3)C[C@@H](c2ccc(F)cc2)C1	2%	nt	nt	-10%	nt	57%
NC(=O)[C@@H]1CCCN1C(=O)C(Cc1cnc[nH]1)NC(=O)C1CCC(=O)N1 (stereo not given in full)	nt	22	-1	nt	nt	nt
CN(C)C(=O)c1cc(C(=O)c2ccc(F)cc2F)c[nH]1	0%	102*	16*	43%	9%	88%
CC(C)Oc1ccc(C2CC(=O)N(c3cccc(/C=C/C(=O)O)c3)C2=O)cc1 (stereo not given)	0%	-1	1	nt	7%	7%
COc1ccc2cc3cc(C(=O)NCC4COc5ccccc5O4)oc3nc2c1 (stereo not given)	-1%	36	40*	?	-36%	-2%
CCC(NC(=O)C(C)NC)C(=O)N1CCCC1C(=O)NC1CCCc2ccccc21 (stereo not given)	1%	nt	nt	33%	nt	?
